Gal4-VP16 FLuc – counter-screen for ROR gamma inhibitors: Gal4-VP16 reporter; Potency, µM (top dose mostly 53.6 µM), without a hit: at the highest dose activity, negative = inhibition, hits mostly inhibitors; Drosophila S2 Gal4-VP16 UAS-luciferase, luminescence, 20 h; AID 2546; hit rate 3.5% among 310,000;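 note: Gal4-VP16 expression switched on by copper sulfate through the metallothionein promoter; potency is the fitted concentration of half-maximal effect; nearly all actives have a fitted effect of over 50% in size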
DT40 TDP1 CPT – DT40-hTDP1 cell growth loss with CPT. chicken DT40 Tdp1-/-;hTDP1 cells + 20 nM CPT, ATP luminescence, 48 h. Potency, µM (doses to about 46.2 µM), inactives show at the top dose activity change, negative = growth inhibition, most hits filed as inhibitors. hit rate 12% among 420,000. AID 686979; note: potency is the fitted concentration of half-maximal effect; nearly all actives have a fitted effect of over 55% in size
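Chicken DT40 Tdp1-/- cells complemented with human TDP1, 400 cells/well, exposed to compounds plus 20 nM camptothecin for at least 48 h at 37 C; viability read as ATP content by CellTiter-Glo luminescence.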
TDP1 cell noCPT – qHTS for Inhibitors of human tyrosyl-DNA phosphodiesterase 1 (TDP1): qHTS in cells in absence of CPT; Potency, µM (doses to about 46.2 µM), without a hit: at the top dose activity change, negative = growth inhibition, hits mostly inhibitors; AID 686978, 2013; hit rate 15% among 420,000; DT40 Tdp1-/- hTDP1 cells, no CPT, ATP luminescence, 48 h; note: potency is the fitted concentration of half-maximal effect; nearly all actives have a fitted effect of over 55% in size
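Chicken DT40 Tdp1-/- cells stably complemented with human TDP1 were seeded at 400 cells/well with DMSO in place of 20 nM camptothecin. After compound pinning, cells grew at least 48 hr at 37 °C; viability read by CellTiter-Glo luminescence.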
IL1B secr inh – blocks inflammasome-driven IL-1 beta release; THP-1 LPS/ATP IL-1B secretion, AlphaLISA, 16 h; active compounds read low; activity change, % at 57.5 µM; hit rate 4.7% among 360,000; in the data active = activity change below about -50%; inconclusive = mostly about -30% to -49%
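THP-1 cells pretreated 1 hr with compounds (up to 57.5 uM final), then stimulated with LPS (250 ng/mL final) plus ATP (1.25 mM final); secreted IL-1B measured by AlphaLISA after 16 hr, decreased signal indicating inhibition.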
RORgamma inh – blocks mouse ROR gamma transcriptional activity | P51450 | Drosophila S2 Gal4-RORgamma UAS-luciferase reporter, 20 h | Potency, µM (series often up to 53.6 µM), inactives show at the top dose activity change, negative = inhibition, hits mostly inhibitors | hit rate 5.4% among 310,000; note: potency is the fitted concentration of half-maximal effect; nearly all actives have a fitted effect of over 60% in size
Target sequence (P51450 whole entry, looked up, the tested form may be a part): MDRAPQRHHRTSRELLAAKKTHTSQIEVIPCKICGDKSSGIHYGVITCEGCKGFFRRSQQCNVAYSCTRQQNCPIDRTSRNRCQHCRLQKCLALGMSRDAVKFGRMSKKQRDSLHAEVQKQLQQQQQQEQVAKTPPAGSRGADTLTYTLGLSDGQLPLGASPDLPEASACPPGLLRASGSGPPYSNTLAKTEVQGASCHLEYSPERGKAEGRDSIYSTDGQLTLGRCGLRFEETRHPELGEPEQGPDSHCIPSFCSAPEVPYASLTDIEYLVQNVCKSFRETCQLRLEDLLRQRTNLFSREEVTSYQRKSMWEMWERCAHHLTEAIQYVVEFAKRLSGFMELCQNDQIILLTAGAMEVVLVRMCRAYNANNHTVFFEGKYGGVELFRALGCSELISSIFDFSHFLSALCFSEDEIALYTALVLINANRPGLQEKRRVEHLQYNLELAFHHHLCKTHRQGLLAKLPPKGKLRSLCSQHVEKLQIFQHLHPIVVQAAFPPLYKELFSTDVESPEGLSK
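Drosophila S2 cells stably expressing Gal4-DBD/mouse RORγ fusion under metallothionein promoter plus UAS-luciferase; compound 1 h, then 700 uM CuSO4 induction for 20 h at ambient temperature; inhibition read as reduced luminescence.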
LDHA block – blocks human lactate dehydrogenase A | P00338 | purified LDHA, NADH/diaphorase-resazurin fluorescence; active compounds read low | activity change, % (values are at about 110 or 230 µM) | hit rate 0.15% among 480,000 | AID 1347041; in the data active = activity change below about -30%; inconclusive = mostly about -25% to -30%;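 note: plate controls were DMSO wells for no effect and wells without enzyme for full effect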
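Resorufin fluorescence (ex540/em590), read at 0 and 20 min after diaphorase/resazurin addition, reports the NADH left after a 5 min room-temperature reaction of 2 nM human LDH5 with 0.06 mM NADH and 0.2 mM pyruvate.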
* hit, by the source's call. A selection: hits, their analogues and other compounds. The true share with any hit is near 18%. Unless noted, calls come from the whole dose curve; as a rule, active = well fitted curve in the direction sought with a large enough effect; inconclusive = small, poorly fitted or top-dose-only effect, or another doubt; inactive = no such curve, though single readings can be large; an effect the other way counts as inactive or inconclusive. Unless noted, % is set by controls: 0 for no effect and ±100 for the full control effect.

How did Cc1nc(NCc2ccccc2)sc1C(=O)N1CCC(C(N)=O)CC1 do in these assays?
LDHA block: 10

How did COc1ccc(N2CCN(C(=O)c3sc4nc5n(c(=O)c4c3C)CCC5)CC2)cc1 do in these assays?
DT40 TDP1 CPT: inconclusive; TDP1 cell noCPT: 23µM*; LDHA block: 2

How did CCOC(=O)C(NC(=O)c1ccc(Cl)cc1Cl)(Nc1ccc(C)cc1)C(F)(F)F (stereo unspecified) do in these assays?
Gal4-VP16 FLuc: 15%; DT40 TDP1 CPT: 23µM*; TDP1 cell noCPT: 16µM*; IL1B secr inh: -21; RORgamma inh: -25%; LDHA block: -2

Results for CC(C)N1CCC(N2CCN(Cc3ccc(-c4ccccc4Cl)o3)CC2CCO)CC1 (stereo unspecified) ?
Gal4-VP16 FLuc: -17%; DT40 TDP1 CPT: inconclusive; TDP1 cell noCPT: inconclusive; IL1B secr inh: inconclusive; RORgamma inh: inconclusive; LDHA block: -8

What do the screens show for `CC(C)C(N)c1csc(NC(=O)Nc2cccc(Cl)c2)n1` (stereo unspecified)?
DT40 TDP1 CPT: inconclusive; TDP1 cell noCPT: 21µM*; IL1B secr inh: inconclusive; LDHA block: -7

What do the screens show for `O=C(NCc1nc(-c2cccs2)no1)c1ccc(Oc2cccnc2)cc1`?
LDHA block: 5

What do the screens show for `Cc1ccccc1Nc1c(-c2ccc(O)cc2)nc2c(C)cccn12`?
DT40 TDP1 CPT: 16µM*; TDP1 cell noCPT: inconclusive; LDHA block: -7

What do the screens show for `O=C1NC[C@H](c2ccccc2)N(CCc2cccc3ccccc23)C1=O`?
Gal4-VP16 FLuc: -2%; DT40 TDP1 CPT: inconclusive; TDP1 cell noCPT: -86%; IL1B secr inh: 4; RORgamma inh: -1%; LDHA block: 5

Results for Cc1cc(C)cc(Nc2nc(N)c(C#N)c(CC#N)c2C#N)c1 ?
LDHA block: -9

How did O=C(Nc1ccc2oc(-c3ccncc3)nc2c1)c1cccs1 do in these assays?
Gal4-VP16 FLuc: 5%; DT40 TDP1 CPT: -9%; TDP1 cell noCPT: -19%; IL1B secr inh: 0; RORgamma inh: inconclusive; LDHA block: -12

Results for Cc1ccc(O)c(N=NC2=C(O)CC(C)(C)CC2=O)c1 ?
Gal4-VP16 FLuc: 8.9µM*; DT40 TDP1 CPT: 15µM*; TDP1 cell noCPT: 8.2µM*; IL1B secr inh: 46; RORgamma inh: 7.9µM*; LDHA block: 12

What do the screens show for `Cc1cccc(NS(=O)(=O)c2cccc(C(=O)N3CCCCCCC3)c2)c1`?
DT40 TDP1 CPT: 18µM*; TDP1 cell noCPT: 5.2µM*; IL1B secr inh: -60*; LDHA block: 0

How did Cc1ccc(Cl)cc1N1CCN(C(=O)c2ccc3c(c2)N(Cc2ccccc2F)C(=O)c2ccccc2S3(=O)=O)CC1 do in these assays?
DT40 TDP1 CPT: -18%; TDP1 cell noCPT: inconclusive; LDHA block: -2

Results for CCOC(=O)c1ccc(NC(=O)N2CCN(Cc3nc(-c4ccccc4)oc3C)CC2)cc1 ?
LDHA block: 6

How did CC[C@]12c3[nH]c4cc(CCC(=O)N(C)C)ccc4c3CCN1C(=O)[C@@H](CC(=O)NCc1ccc(OC)c(OC)c1)C[C@@H]2C(=O)N1CCN(C(=O)c2ccco2)CC1 do in these assays?
DT40 TDP1 CPT: 0%; TDP1 cell noCPT: 2%; IL1B secr inh: 20; LDHA block: -11

Results for CC(NCc1ccc(-c2ccc(F)cc2)o1)c1ccccc1 (stereo unspecified) ?
LDHA block: 10

Results for O=C(NC(=S)N1CCN(c2ccc([N+](=O)[O-])cc2Cl)CC1)c1ccco1 ?
Gal4-VP16 FLuc: 0.032µM*; DT40 TDP1 CPT: 21µM*; TDP1 cell noCPT: 16µM*; IL1B secr inh: 11; RORgamma inh: 0.02µM*; LDHA block: 1

Results for CCN(CC)Cc1ccc(CNS(=O)(=O)c2cccs2)cc1 ?
LDHA block: 0

What do the screens show for `CCOC(=O)[C@]12CCCC=C1N(Cc1cccc3ccccc13)C(=O)[C@H](CC(=O)N1CCN(C(=O)C3CC3)CC1)C2`?
DT40 TDP1 CPT: inconclusive; TDP1 cell noCPT: 21µM*; IL1B secr inh: -12; LDHA block: 1

Results for COc1ccccc1C(=O)C1CCCN(C(=O)c2ccc(Cl)cc2)C1 (stereo unspecified) ?
DT40 TDP1 CPT: inconclusive; TDP1 cell noCPT: 16µM*; IL1B secr inh: 10; LDHA block: 0

How did Cc1ccc2[nH]c3c(NCc4ccco4)ncnc3c2c1 do in these assays?
Gal4-VP16 FLuc: inconclusive; DT40 TDP1 CPT: 23µM*; TDP1 cell noCPT: 18µM*; IL1B secr inh: -21; RORgamma inh: -27%; LDHA block: 2

What do the screens show for `O=C(NCc1ccncc1)c1nc(-c2ccc(C(F)(F)F)cc2)no1`?
Gal4-VP16 FLuc: inconclusive; DT40 TDP1 CPT: 15µM*; TDP1 cell noCPT: 8.2µM*; IL1B secr inh: inconclusive; RORgamma inh: inconclusive; LDHA block: -2

Results for O=[N+]([O-])/C=C/c1cn(Cc2ccccc2)c2ccccc12 ?
Gal4-VP16 FLuc: -10%; DT40 TDP1 CPT: 18µM*; TDP1 cell noCPT: 12µM*; IL1B secr inh: -70*; RORgamma inh: 14%; LDHA block: -1

How did Cc1cccc2cc(CN(Cc3ccccc3)C(=S)NCCCN(C)C)c(=O)[nH]c12 do in these assays?
Gal4-VP16 FLuc: 2%; DT40 TDP1 CPT: inconclusive; TDP1 cell noCPT: inconclusive; IL1B secr inh: -85*; RORgamma inh: 0%; LDHA block: -6

What do the screens show for `O=[N+]([O-])c1cc([N+](=O)[O-])c2oc(-c3ccccc3)c(Br)c2c1O`?
Gal4-VP16 FLuc: 0%; DT40 TDP1 CPT: inconclusive; TDP1 cell noCPT: 8.2µM*; IL1B secr inh: 15; RORgamma inh: inconclusive; LDHA block: -68*

How did CCOC(=O)c1c(NC(=S)Nc2ccc(C)cc2)sc2c1CCC2 do in these assays?
Gal4-VP16 FLuc: inconclusive; DT40 TDP1 CPT: inconclusive; TDP1 cell noCPT: inconclusive; IL1B secr inh: 28; RORgamma inh: 6.3µM*; LDHA block: -6

How did COc1cc2cc(CN(Cc3nnnn3C3CCCC3)C3CCCC3)c(=O)[nH]c2cc1OC do in these assays?
Gal4-VP16 FLuc: 3%; RORgamma inh: 0%

Source: PubChem BioAssay (National Center for Advancing Translational Sciences (NCATS))
